# According to PubChem BioAssay AID1159580 (chemical genetic matrix, 2015):
# The whole screen tested about 5,500 compounds, of which about 2,000 (36%) were called active. Not shown: some 18% with an inconclusive outcome. The list shows a part of the results. A number with no mark means an inactive call. Rule as the data show it: active = normalized growth mostly below about 0.91 (no sharp cut-off); inconclusive = no clear call, values can overlap the other calls; inactive = mostly above about 0.92.
# Test: chemical genetic growth profiling, strain panel (AID 1159580);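 also: tested at 20 µM; growth read once vehicle control cultures reached saturation at 30 °C; 1 = growth at the plate median or of vehicle wells; lower values mean less growth of the strain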
# Conditions: growth OD
# [1] = S. cerevisiae deletion strains, locus YAL040C, strain CLN3, active compounds read low
# [2] = S. cerevisiae deletion strains, locus YDR363W, strain ESC2, active compounds read low
# [3] = S. cerevisiae deletion strains, locus YER002W, strain NOP16, active compounds read low
# [4] = S. cerevisiae deletion strains, locus YJR075W, strain HOC1, active compounds read low
# [5] = S. cerevisiae deletion strains, locus YNL175C, strain NOP13, active compounds read low
# [6] = S. cerevisiae deletion strains, locus YNL197C, strain WHI3, active compounds read low
# [7] = S. cerevisiae deletion strains, locus YNL224C, strain SQS1, active compounds read low
# [8] = S. cerevisiae deletion strains, locus YOR083W, strain WHI5 (second series), active compounds read low
# [9] = S. cerevisiae deletion strains, locus YPL055C, strain LGE1, active compounds read low
# [10] = S. cerevisiae deletion strains, locus YMR263W, strain SAP30, active compounds read low
# [11] = S. cerevisiae deletion strains, locus YNL153C, strain GIM3, active compounds read low
# [12] = S. cerevisiae deletion strains, locus YNL322C, strain KRE1, active compounds read low
# [13] = S. cerevisiae deletion strains, locus YPL241C, strain CIN2, active compounds read low
# [14] = S. cerevisiae deletion strains, locus YDL101C, strain DUN1, active compounds read low
# [15] = S. cerevisiae deletion strains, locus YHR030C, strain SLT2, active compounds read low
structure (smiles),measurement,setting,value
CC(=O)C(C)=O,normalized growth,[1],1.01
same,normalized growth,"S. cerevisiae deletion strains, locus YCL061C, strain MRC1 (second series), active compounds read low",1.01
same,normalized growth,[2],1.03
same,normalized growth,[3],1
same,normalized growth,[4],1.02
same,normalized growth,[5],0.994
same,normalized growth,[6],1.03
same,normalized growth,[7],0.99
same,normalized growth,[8],1.02
same,normalized growth,[9],1.07
[N-]=[N+]=Nc1ccc(C(=O)CSC[C@H](NC(=O)CC[C@H](N)C(=O)O)C(=O)NCC(=O)O)cc1,normalized growth,[1],1.02
same,normalized growth,[2],0.999
same,normalized growth,[3],0.989
same,normalized growth,"S. cerevisiae deletion strains, locus YGR229C, strain SMI1, active compounds read low",1
same,normalized growth,[10],0.997
same,normalized growth,[11],0.99
same,normalized growth,[5],1.01
same,normalized growth,[6],1.01
same,normalized growth,[7],1.01
same,normalized growth,[12],1.01
same,normalized growth,[8],1.01
same,normalized growth,[13],0.996
CSc1ccc(C(=O)O)s1,normalized growth,"S. cerevisiae deletion strains, locus YAL013W, strain DEP1, active compounds read low",0.969
same,normalized growth,"S. cerevisiae deletion strains, locus YBR229C, strain ROT2, active compounds read low",0.931
same,normalized growth,"S. cerevisiae deletion strains, locus YCL061C, strain MRC1, active compounds read low",0.938
same,normalized growth,[14],0.939
same,normalized growth,"S. cerevisiae deletion strains, locus YDR150W, strain NUM1, active compounds read low",0.945
same,normalized growth,"S. cerevisiae deletion strains, locus YEL061C, strain CIN8, active compounds read low",1.03
same,normalized growth,"S. cerevisiae deletion strains, locus YGR078C, strain PAC10, active compounds read low",0.926 (active)
same,normalized growth,[15],1.16
same,normalized growth,"S. cerevisiae deletion strains, locus YHR087W, strain rtc3, active compounds read low",0.862 (active)
same,normalized growth,"S. cerevisiae deletion strains, locus YJR043C, strain POL32, active compounds read low",0.961
same,normalized growth,[4],0.874 (active)
same,normalized growth,"S. cerevisiae deletion strains, locus YKL190W, strain CNB1, active compounds read low",1.01
same,normalized growth,"S. cerevisiae deletion strains, locus YLR039C, strain RIC1, active compounds read low",1.04
same,normalized growth,"S. cerevisiae deletion strains, locus YLR058C, strain SHM2 (second series), active compounds read low",0.945
same,normalized growth,"S. cerevisiae deletion strains, locus YLR085C, strain ARP6, active compounds read low",1.1
same,normalized growth,"S. cerevisiae deletion strains, locus YLR262C, strain YPT6, active compounds read low",1.01
same,normalized growth,"S. cerevisiae deletion strains, locus YML094W, strain GIM5, active compounds read low",1.04
same,normalized growth,"S. cerevisiae deletion strains, locus YMR219W, strain ESC1, active compounds read low",0.957
same,normalized growth,[10],0.955
same,normalized growth,"S. cerevisiae deletion strains, locus YMR307W, strain GAS1, active compounds read low",1.05
same,normalized growth,"S. cerevisiae deletion strains, locus YNL128W, strain TEP1, active compounds read low",1.01
same,normalized growth,[11],0.932
same,normalized growth,"S. cerevisiae deletion strains, locus YNL298W, strain CLA4 (second series), active compounds read low",1.07
same,normalized growth,[12],0.944
same,normalized growth,"S. cerevisiae deletion strains, locus YNR030W, strain Alg12, active compounds read low",1.03
same,normalized growth,[9],0.883
same,normalized growth,[13],0.906
same,normalized growth,"S. cerevisiae deletion strains, locus YPR135W, strain CTF4, active compounds read low",1.11
same,normalized growth,"S. cerevisiae strains, strain wild type, active compounds read low",1.01
N#Cc1c(Br)cnn1Cc1cc(C(F)(F)F)cc(C(F)(F)F)c1,normalized growth,"S. cerevisiae deletion strains, locus YAR019C, strain CDC15, active compounds read low",0.997
same,normalized growth,"S. cerevisiae deletion strains, locus YBL105C, strain PKC1, active compounds read low",1
same,normalized growth,"S. cerevisiae deletion strains, locus YBR135W, strain CKS1, active compounds read low",1.01
same,normalized growth,"S. cerevisiae deletion strains, locus YBR136W, strain MEC1, active compounds read low",0.995
same,normalized growth,"S. cerevisiae deletion strains, locus YBR160W, strain CDC28, active compounds read low",0.999
same,normalized growth,"S. cerevisiae deletion strains, locus YDL017W, strain CDC7, active compounds read low",0.995
same,normalized growth,"S. cerevisiae deletion strains, locus YDL028C, strain MPS1, active compounds read low",1
same,normalized growth,[14],0.988
same,normalized growth,"S. cerevisiae deletion strains, locus YDL108W, strain KIN28, active compounds read low",0.997
same,normalized growth,"S. cerevisiae deletion strains, locus YDL132W, strain cdc53, active compounds read low",0.999
same,normalized growth,"S. cerevisiae deletion strains, locus YDL214C, strain PRR2, active compounds read low",0.863
same,normalized growth,"S. cerevisiae deletion strains, locus YDR052C, strain DBF4, active compounds read low",0.993
same,normalized growth,"S. cerevisiae deletion strains, locus YDR054C, strain cdc34, active compounds read low",0.989
same,normalized growth,"S. cerevisiae deletion strains, locus YDR226W, strain ADK1, active compounds read low",1
same,normalized growth,"S. cerevisiae deletion strains, locus YDR477W, strain SNF1, active compounds read low",0.939
same,normalized growth,"S. cerevisiae deletion strains, locus YER123W, strain YCK3, active compounds read low",0.842
same,normalized growth,"S. cerevisiae deletion strains, locus YER133W, strain GLC7, active compounds read low",0.919
same,normalized growth,"S. cerevisiae deletion strains, locus YFL009W, strain cdc4, active compounds read low",0.993
same,normalized growth,"S. cerevisiae deletion strains, locus YFL029C, strain CAK1, active compounds read low",0.998
same,normalized growth,"S. cerevisiae deletion strains, locus YFR003C, strain YPI1, active compounds read low",1
same,normalized growth,"S. cerevisiae deletion strains, locus YFR019W, strain FAB1, active compounds read low",0.936
same,normalized growth,"S. cerevisiae deletion strains, locus YFR028C, strain CDC14, active compounds read low",1
same,normalized growth,"S. cerevisiae deletion strains, locus YGR040W, strain KSS1, active compounds read low",0.925
same,normalized growth,"S. cerevisiae deletion strains, locus YGR052W, strain FMP48, active compounds read low",0.946
same,normalized growth,"S. cerevisiae deletion strains, locus YGR092W, strain DBF2, active compounds read low",0.919
same,normalized growth,[15],0.933
same,normalized growth,"S. cerevisiae deletion strains, locus YHR079C, strain IRE1, active compounds read low",0.93
same,normalized growth,"S. cerevisiae deletion strains, locus YHR082C, strain KSP1, active compounds read low",0.907
same,normalized growth,"S. cerevisiae deletion strains, locus YHR205W, strain SCH9, active compounds read low",0.817
same,normalized growth,"S. cerevisiae deletion strains, locus YIL147C, strain SLN1, active compounds read low",0.99
same,normalized growth,"S. cerevisiae deletion strains, locus YJL095W, strain BCK1, active compounds read low",0.941
same,normalized growth,"S. cerevisiae deletion strains, locus YJL128C, strain PBS2, active compounds read low",0.887
same,normalized growth,"S. cerevisiae deletion strains, locus YJL157C, strain FAR1, active compounds read low",0.909
same,normalized growth,"S. cerevisiae deletion strains, locus YJR016C, strain ILV3, active compounds read low",0.989
same,normalized growth,"S. cerevisiae deletion strains, locus YJR066W, strain TOR1 (second series), active compounds read low",0.919
same,normalized growth,"S. cerevisiae deletion strains, locus YJR066W, strain TOR1, active compounds read low",0.952
same,normalized growth,"S. cerevisiae deletion strains, locus YKL048C, strain ELM1, active compounds read low",0.957
same,normalized growth,"S. cerevisiae deletion strains, locus YKL067W, strain YNK1, active compounds read low",0.895
same,normalized growth,"S. cerevisiae deletion strains, locus YKL101W, strain HSL1, active compounds read low",0.878
same,normalized growth,"S. cerevisiae deletion strains, locus YKL193C, strain SDS22, active compounds read low",0.996
same,normalized growth,"S. cerevisiae deletion strains, locus YKL203C, strain TOR2, active compounds read low",1
same,normalized growth,"S. cerevisiae deletion strains, locus YLR113W, strain HOG1, active compounds read low",0.761 (active)
same,normalized growth,"S. cerevisiae deletion strains, locus YLR133W, strain CKI1, active compounds read low",0.926
same,normalized growth,"S. cerevisiae deletion strains, locus YLR403W, strain SFP1, active compounds read low",0.933
same,normalized growth,"S. cerevisiae deletion strains, locus YML070W, strain DAK1, active compounds read low",0.884
same,normalized growth,"S. cerevisiae deletion strains, locus YMR001C, strain CDC5, active compounds read low",0.997
same,normalized growth,"S. cerevisiae deletion strains, locus YMR205C, strain PFK2 (second series), active compounds read low",0.907
same,normalized growth,"S. cerevisiae deletion strains, locus YMR277W, strain FCP1, active compounds read low",1
same,normalized growth,"S. cerevisiae deletion strains, locus YNL006W, strain LST8, active compounds read low",0.997
same,normalized growth,"S. cerevisiae deletion strains, locus YNL020C, strain ARK1, active compounds read low",0.888
same,normalized growth,"S. cerevisiae deletion strains, locus YNL161W, strain CBK1, active compounds read low",0.994
same,normalized growth,"S. cerevisiae deletion strains, locus YNL183C, strain NPR1, active compounds read low",0.931
same,normalized growth,"S. cerevisiae deletion strains, locus YNL207W, strain RIO2, active compounds read low",0.99
same,normalized growth,"S. cerevisiae deletion strains, locus YNL222W, strain SSU72, active compounds read low",0.996
same,normalized growth,"S. cerevisiae deletion strains, locus YNL307C, strain MCK1 (second series), active compounds read low",0.903
same,normalized growth,"S. cerevisiae deletion strains, locus YOL078W, strain AVO1, active compounds read low",0.999
same,normalized growth,"S. cerevisiae deletion strains, locus YOL136C, strain PFK27, active compounds read low",0.859
same,normalized growth,"S. cerevisiae deletion strains, locus YOR061W, strain CKA2, active compounds read low",0.867
same,normalized growth,"S. cerevisiae deletion strains, locus YOR119C, strain RIO1, active compounds read low",0.974
same,normalized growth,"S. cerevisiae deletion strains, locus YOR231W, strain MKK1, active compounds read low",0.903
same,normalized growth,"S. cerevisiae deletion strains, locus YOR329C, strain SCD5, active compounds read low",0.991
same,normalized growth,"S. cerevisiae deletion strains, locus YPL031C, strain PHO85, active compounds read low",0.922
same,normalized growth,"S. cerevisiae deletion strains, locus YPL153C, strain RAD53, active compounds read low",0.928
same,normalized growth,"S. cerevisiae deletion strains, locus YPL204W, strain HRR25, active compounds read low",0.943
same,normalized growth,"S. cerevisiae deletion strains, locus YPL209C, strain IPL1, active compounds read low",1
same,normalized growth,"S. cerevisiae deletion strains, locus YPL256C, strain CLN2, active compounds read low",0.876
same,normalized growth,"S. cerevisiae deletion strains, locus YPR025C, strain CCL1, active compounds read low",0.999
same,normalized growth,"S. cerevisiae deletion strains, locus YPR106W, strain ISR1, active compounds read low",0.983
same,normalized growth,"S. cerevisiae deletion strains, locus YPR111W, strain DBF20, active compounds read low",0.959
same,normalized growth,"S. cerevisiae deletion strains, strain NNK1, active compounds read low",0.956
same,normalized growth,"S. cerevisiae deletion strains, strain TSCII, active compounds read low",0.998
